Calls of active or inactive are those of the source. Unless noted, no rule for the calls is given here.
How the values were obtained:
[1] = A549 cell viability effects, profiling panel, calcein-AM fluorescence, 48 h, basal (AID 1162); conditions: higher = more signal; also: test concentration not given here
[2] = adipocyte viability effects, profiling panel, cell-based, 3T3-L1 adipocytes, calcein-AM fluorescence, 48 h, basal (AID 1163); conditions: 3T3-L1 adipocytes viability, higher = more signal; also: test concentration not given here
[3] = HepG2 cell viability effects, profiling panel, calcein-AM fluorescence, 48 h, basal (AID 1164); conditions: higher = more signal; also: test concentration not given here
[4] = MM1S cell viability effects, profiling panel, calcein-AM fluorescence, 48 h, basal (AID 1165); conditions: higher = more signal;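 also: viability of MM1S multiple myeloma cells under basal unstimulated conditions; test concentration not given here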
[5] = basal RPMI8226 viability, no added stimulus, profiling panel, cell-based, calcein-AM fluorescence, 48 h, PK04 Diversity Set (AID 1166); conditions: RPMI8226 myeloma viability, higher = more signal;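 also: cells grown under basal conditions without added stimulus; test concentration not given here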
[6] = basal HepG2 mitochondrial membrane potential changes, profiling panel, cell-based, JC-1 fluorescence, 24 h, 100 nL compound (AID 1167); conditions: higher = more signal; also: test concentration not given here
[7] = basal 3T3-L1 adipocyte mitochondrial potential changes, profiling panel, cell-based, JC-1 fluorescence, 3T3-L1 adipocytes, 24 h, 100 nL compound (AID 1168); conditions: JC-1 mitochondrial fluorescence, higher = more signal, called active from +8 up or from −8 down; also: test concentration not given here
[8] = basal RPMI8226 mitochondrial membrane potential changes, profiling panel, cell-based, JC-1 fluorescence, 24 h, 100 nL compound (AID 1169); conditions: RPMI8226 myeloma, JC-1 mitochondrial potential fluorescence, higher = more signal; also: test concentration not given here
[9] = basal MM1S mitochondrial membrane potential changes, profiling panel, cell-based, JC-1 fluorescence, 24 h, 100 nL compound (AID 1170); conditions: higher = more signal; also: test concentration not given here
[10] = A549 lung cancer cell viability effects, profiling panel, resazurin fluorescence, 24 h, PK04 Diversity Set (AID 1171); conditions: higher = more signal, called active from +8 up or from −8 down; also: test concentration not given here
[11] = HepG2 liver cancer cell viability effects, profiling panel, resazurin fluorescence, 24 h, PK04 Diversity Set (AID 1172); conditions: higher = more signal; also: test concentration not given here
[12] = basal S. cerevisiae growth modulation, no modifier, primary screen, OD600, strain BY4716, 24 h, basal condition (AID 1173); conditions: OD600, 24 h, higher = more signal, called active from +8 up or from −8 down
[13] = MM1S myeloma cell viability, profiling panel, resazurin fluorescence, basal, 24 h, PK04 Diversity Set (AID 1174); conditions: higher = more signal, called active from +8 up or from −8 down;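 also: MM1S multiple myeloma cell line; test concentration not given here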
[14] = biological target: Dihydroorotate dehydrogenase (quinone), mitochondrial (Plasmodium falciparum (isolate 3D7)) (UniProt Q08210); assay: PfDHODH enzyme inhibitors, primary screen, biochemical, C-terminal His tag, absorbance 600 nm (AID 1175); conditions: DCIP absorbance 600 nm, higher = more signal, called active from +8 up or from −8 down;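 also: recombinant parasite enzyme with a five histidine tag at its C terminus; test concentration not given here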
Chain of Dihydroorotate dehydrogenase (quinone), mitochondrial (Plasmodium falciparum (isolate 3D7)) (Q08210 whole entry, looked up): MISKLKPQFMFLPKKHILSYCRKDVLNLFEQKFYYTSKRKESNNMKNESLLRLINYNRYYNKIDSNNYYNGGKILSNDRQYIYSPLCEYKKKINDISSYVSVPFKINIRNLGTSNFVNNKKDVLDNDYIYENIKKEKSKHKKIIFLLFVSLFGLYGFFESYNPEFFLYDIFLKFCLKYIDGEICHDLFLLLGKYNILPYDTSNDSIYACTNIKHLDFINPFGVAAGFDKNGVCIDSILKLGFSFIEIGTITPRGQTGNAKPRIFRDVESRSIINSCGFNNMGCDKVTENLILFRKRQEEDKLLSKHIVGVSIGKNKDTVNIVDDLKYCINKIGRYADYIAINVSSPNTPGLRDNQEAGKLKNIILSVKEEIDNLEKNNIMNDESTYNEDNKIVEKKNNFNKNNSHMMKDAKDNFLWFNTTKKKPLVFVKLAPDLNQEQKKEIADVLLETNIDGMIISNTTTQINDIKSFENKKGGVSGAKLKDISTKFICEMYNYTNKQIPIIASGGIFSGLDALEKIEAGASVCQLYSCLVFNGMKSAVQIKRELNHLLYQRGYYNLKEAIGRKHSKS

[15] = P. aeruginosa biofilm formation inhibitors, primary screen, strain PAO1, LB-PBS medium, absorbance 600 nm (AID 1176); also: test concentration not given here; conditions: P. aeruginosa PAO1 growth/biofilm, A600, 12 h; higher = more signal
[16] = S. cerevisiae RM11-1a growth modifiers, primary screen, strain RM11-1a, OD600, basal, 24 h (AID 1177); conditions: OD600, 24 h, higher = more signal, called active from +8 up or from −8 down;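 also: cultures grown under basal conditions with no added stressor; test concentration not given here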
[17] = E. coli acrAB mutant growth effects, primary screen, E. coli filamentation inducers, strain DRC39, OD650, 24 h (AID 1178); conditions: higher = more signal, called active from +8 up or from −8 down;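 also: growth measured as culture turbidity by optical density at 650 nm; test concentration not given here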
[18] = E. coli acrAB mutant growth effects, primary screen, E. coli filamentation inducers, strain DRC39, OD650, 48 h (AID 1179);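 also: screen aims at cell division blockers that make cells filament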; conditions: E. coli DRC39 delta-acrAB growth, higher = more signal, called active from +8 up or from −8 down
[19] = RPMI8226 myeloma cell viability, profiling panel, resazurin fluorescence, basal, 24 h, PK04 Diversity Set (AID 1180); conditions: higher = more signal;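 also: RPMI8826 multiple myeloma cell line at 5000 cells per well; test concentration not given here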
[20] = biological target: E3 ubiquitin-protein ligase XIAP (Homo sapiens) (UniProt P98170); assay: XIAP binders, primary screen, biophysical, small-molecule microarray, fluorescence 635 nm (AID 1181); conditions: small-molecule microarray binding, higher = more signal;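 also: score merges 667 nm emission and signal to noise over triplicate slides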
Chain of E3 ubiquitin-protein ligase XIAP (Homo sapiens) (P98170 whole entry, looked up): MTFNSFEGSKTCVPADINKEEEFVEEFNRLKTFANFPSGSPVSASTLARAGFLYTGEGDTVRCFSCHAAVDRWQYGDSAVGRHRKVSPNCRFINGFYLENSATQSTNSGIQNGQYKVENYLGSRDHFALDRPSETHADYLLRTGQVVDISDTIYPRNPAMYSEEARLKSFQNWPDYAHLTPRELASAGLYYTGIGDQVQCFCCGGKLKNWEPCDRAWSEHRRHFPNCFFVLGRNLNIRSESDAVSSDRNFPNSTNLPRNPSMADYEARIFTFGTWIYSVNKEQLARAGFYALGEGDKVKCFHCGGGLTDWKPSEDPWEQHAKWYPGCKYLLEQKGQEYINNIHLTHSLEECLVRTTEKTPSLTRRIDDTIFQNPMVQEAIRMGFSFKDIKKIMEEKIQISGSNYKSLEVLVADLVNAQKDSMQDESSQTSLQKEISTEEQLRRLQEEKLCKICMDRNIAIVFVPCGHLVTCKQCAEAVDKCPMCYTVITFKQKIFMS

`CCOC(=O)[C@H](Cc1ccccc1)NC(=O)CCC1CC(OC(=O)NCCc2ccc(F)cc2)CC2(CCCC(COC(=O)NCCOC)O2)O1` (stereo not given in full) showed a z-score [1] of -0.153, a z-score [2] of -0.41 and a z-score [3] of -0.981. It also gave a z-score [4] of -3.38, a z-score [5] of -1.7 and a z-score [6] of 0.0204. The z-score [7] was 0.872 (inactive), the z-score [8] was -0.326 and the z-score [9] was -1.48. The z-score [10] was 0.042 (inactive), the z-score [11] was -0.154 and the z-score [12] was -0.664 (inactive). The z-score [13] was -0.195 (inactive), the composite z-score [14] was -1.47 (inactive) and the z-score [15] was 0.487 (inactive). For the same compound, the z-score [16] was 0.128 (inactive), the z-score [17] was 1.21 (inactive) and the z-score [18] was 0.195 (inactive). The z-score [19] was 0.673 and the composite z-score [20] was -0.242.
With `CCN1C(=O)[C@H]2[C@H]3[C@H](O)[C@H](O)CC(=O)[C@H]3CC[C@H]2C1=O` the z-score [1] was 0.0697, the z-score [2] was 0.015 and the z-score [3] was -0.0937. The z-score [4] was 0.14, the z-score [5] was -1.17 and the z-score [6] was -0.531. The z-score [7] was -0.386 (inactive), the z-score [8] was -0.0768 and the z-score [9] was 0.816. The z-score [10] was 0.26 (inactive), the z-score [11] was -0.195 and the z-score [12] was -0.286 (inactive). For the same compound, the z-score [13] was -0.242 (inactive), the composite z-score [14] was -0.794 (inactive) and the z-score [15] was -0.543 (inactive). For the same compound, the z-score [16] was -0.896 (inactive), the z-score [17] was -0.519 (inactive) and the z-score [18] was -0.177 (inactive). For the same compound, the z-score [19] was -0.0216 and the composite z-score [20] was -0.0476.
`CO[C@H]1COC(=O)CC=C[C@H](C)[C@@H](OC)COC(=O)[C@H](C)COC(=O)CC=C[C@@H]1C` gave a z-score [1] of 0.389, a z-score [2] of -0.376 and a z-score [3] of 1.05. For the same compound, the z-score [4] was 0.199, the z-score [5] was -1.03 and the z-score [6] was 1.86. The z-score [7] was 0.352 (inactive), the z-score [8] was -0.316 and the z-score [9] was -0.326. The z-score [10] was -0.132 (inactive), the z-score [11] was 0.531 and the z-score [12] was -0.319 (inactive). For the same compound, the z-score [13] was 0.254 (inactive), the composite z-score [14] was 0.491 (inactive) and the z-score [15] was -0.838 (inactive). The z-score [16] was 0.606 (inactive), the z-score [17] was 0.827 (inactive) and the z-score [18] was 0.0975 (inactive). It also gave a z-score [19] of -0.501 and a composite z-score [20] of -0.256.
In the case of `COC(=O)CC=C[C@H](C)[C@@H](OCc1cccc(Br)c1)[C@@H](C)[C@H](OC)C1CCCCC1`, the z-score [1] is reported as 0.836, the z-score [2] is reported as 0.128 and the z-score [3] is reported as 1.21. The z-score [4] was -2.16, the z-score [5] was -0.474 and the z-score [6] was 0.918. For the same compound, the z-score [7] was 0.831 (inactive), the z-score [8] was 0.00209 and the z-score [9] was -0.324. The z-score [10] was 0.0303 (inactive), the z-score [11] was -0.363 and the z-score [12] was -0.949 (inactive). The z-score [13] was 0.0742 (inactive), the composite z-score [14] was -0.498 (inactive) and the z-score [15] was -1.16 (inactive). For the same compound, the z-score [16] was 0.161 (inactive), the z-score [17] was 0.474 (inactive) and the z-score [18] was -0.596 (inactive). It also gave a z-score [19] of -0.171 and a composite z-score [20] of -0.318.
Compound `C#CCCCON=C1C[C@@H](O)[C@@H](O)[C@@H]2[C@@H]3C(=O)N(c4cccc(Oc5ccccc5)c4)C(=O)[C@@H]3CC[C@H]12` has a z-score [1] of 1.08, a z-score [2] of 0.139 and a z-score [3] of 0.411. It also gave a z-score [4] of 0.632, a z-score [5] of 0.116 and a z-score [6] of 0.862. For the same compound, the z-score [7] was 0.57 (inactive), the z-score [8] was -0.263 and the z-score [9] was -1.29. The z-score [10] was 0.19 (inactive), the z-score [11] was 0.331 and the z-score [12] was -0.351 (inactive). The z-score [13] was 1.08 (inactive), the composite z-score [14] was -1.48 (inactive) and the z-score [15] was 0.553 (inactive). The z-score [16] was -0.0064 (inactive), the z-score [17] was 0.899 (inactive) and the z-score [18] was 0.401 (inactive). The z-score [19] was 1.94 and the composite z-score [20] was -0.0832.
For `COC(=O)CC=C[C@@H](C)[C@H](OCc1cccc(-c2ccccc2)c1)C1CCCCC1`, the z-score [1] was 0.687, the z-score [2] was -0.328 and the z-score [3] was -0.0634. The z-score [4] was -1.92, the z-score [5] was -0.771 and the z-score [6] was -0.579. For the same compound, the z-score [7] was 0.57 (inactive), the z-score [8] was -0.165 and the z-score [9] was -0.172. For the same compound, the z-score [10] was 0.2 (inactive), the z-score [11] was -0.307 and the z-score [12] was -0.0348 (inactive). The z-score [13] was 0.45 (inactive), the composite z-score [14] was -3.69 (inactive) and the z-score [15] was -0.409 (inactive). For the same compound, the z-score [16] was 1.82 (inactive), the z-score [17] was -0.933 (inactive) and the z-score [18] was -0.661 (inactive). It also gave a z-score [19] of 0.403 and a composite z-score [20] of -0.267.
Work on `CCCCC#C[C@@H]1C=C[C@H](Oc2cc(OC)c(OC)c(OC)c2)[C@@H](COC(=O)OCC)O1` yielded a z-score [1] of 1.75, a z-score [2] of -0.931 and a z-score [3] of 0.928. It also gave a z-score [4] of -2.65, a z-score [5] of -1.86 and a z-score [6] of -0.163. For the same compound, the z-score [7] was 0.841 (inactive), the z-score [8] was 0.23 and the z-score [9] was -0.254. The z-score [10] was -0.108 (inactive), the z-score [11] was -0.826 and the z-score [12] was -0.535 (inactive). The z-score [13] was -1.03 (inactive), the composite z-score [14] was -1.48 (inactive) and the z-score [15] was 0.806 (inactive). The z-score [16] was 0.628 (inactive), the z-score [17] was 1.02 (inactive) and the z-score [18] was 0.751 (inactive). The z-score [19] was -0.65 and the composite z-score [20] was -0.113.
In the case of `CO[C@@H]1COC(=O)[C@H](CCSC)NC(=O)CC=C[C@@H](C)COC(=O)CCC[C@H]1C`, the z-score [1] is reported as 0.471, the z-score [2] is reported as -0.304 and the z-score [3] is reported as -0.764. For the same compound, the z-score [4] was -0.38, the z-score [5] was -0.687 and the z-score [6] was 1.95. The z-score [7] was -0.688 (inactive), the z-score [8] was -0.194 and the z-score [9] was -0.0804. For the same compound, the z-score [10] was 0.977 (inactive), the z-score [11] was 1.09 and the z-score [12] was -0.509 (inactive). For the same compound, the z-score [13] was -0.11 (inactive), the composite z-score [14] was -0.555 (inactive) and the z-score [15] was -0.892 (inactive). The z-score [16] was 0.0665 (inactive), the z-score [17] was 0.104 (inactive) and the z-score [18] was 0.156 (inactive). The z-score [19] was 0.53 and the composite z-score [20] was 0.871.

Source: PubChem BioAssay
